Laboratory results taken from the supplement of paper PMC12645437, “Orthogonal IMiD-Degron Pairs Induce Selective Protein Degradation in Cells” (ACS Chemical Biology, 2025).
Whole data set: some 8,300 sequences, median “log2 fold change of degron read counts, EGFP-low vs EGFP+ sorted cells (limma voom), compound-induced degradation” near -1.1, cut for the highest 2% near 3.2. The full list was thinned out, with the highest values kept by preference.

T1: CRBN, Q96SW2
T1 chain: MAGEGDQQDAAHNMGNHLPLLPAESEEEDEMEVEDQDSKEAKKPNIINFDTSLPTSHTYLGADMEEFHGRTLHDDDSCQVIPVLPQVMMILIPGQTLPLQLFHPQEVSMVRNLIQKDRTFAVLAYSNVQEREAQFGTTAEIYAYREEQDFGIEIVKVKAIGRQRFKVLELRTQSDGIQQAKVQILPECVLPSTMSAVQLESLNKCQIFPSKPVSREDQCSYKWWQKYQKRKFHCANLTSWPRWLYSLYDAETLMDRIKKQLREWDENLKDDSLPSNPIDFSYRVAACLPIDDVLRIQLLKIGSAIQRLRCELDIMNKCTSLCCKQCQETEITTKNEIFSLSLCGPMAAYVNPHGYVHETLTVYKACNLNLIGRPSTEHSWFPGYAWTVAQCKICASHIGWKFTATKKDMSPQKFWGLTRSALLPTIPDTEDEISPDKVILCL

B1: 46L_47D_49P_50I_52G_53F_54W_55C_67L_, Q9UKT9 (peptide)
chain: LDCPICGFWCTQKGNLLRHIKL
B2: 46F_47A_49P_50V_52G_53A_54V_55F_67L_, Q9UKT9 (peptide)
chain: FACPVCGAVFTQKGNLLRHIKL
B3: 46F_47Y_49P_50Q_52G_53A_54M_55F_67L_, Q9UKT9 (peptide)
chain: FYCPQCGAMFTQKGNLLRHIKL
B4: 46F_47C_49N_50V_52G_53A_54W_55F_67L_, Q9UKT9 (peptide)
chain: FCCNVCGAWFTQKGNLLRHIKL
B5: 46F_47I_49E_50V_52G_53A_54D_55F_67L_, Q9UKT9 (peptide)
chain: FICEVCGADFTQKGNLLRHIKL
B6: 46F_47T_49D_50V_52G_53A_54M_55F_67L_, Q9UKT9 (peptide)
chain: FTCDVCGAMFTQKGNLLRHIKL
B7: 46L_47S_49N_50Q_52G_53F_54V_55C_67L_, Q9UKT9 (peptide)
chain: LSCNQCGFVCTQKGNLLRHIKL
B8: 46F_47H_49D_50V_52G_53A_54C_55F_67L_, Q9UKT9 (peptide)
chain: FHCDVCGACFTQKGNLLRHIKL
B9: 46F_47R_49P_50V_52G_53A_54C_55F_67L_, Q9UKT9 (peptide)
chain: FRCPVCGACFTQKGNLLRHIKL
B10: 46F_47A_49P_50V_52G_53A_54C_55F_67L_, Q9UKT9 (peptide)
chain: FACPVCGACFTQKGNLLRHIKL
B11: 46F_47V_49D_50V_52G_53A_54C_55F_67L_, Q9UKT9 (peptide)
chain: FVCDVCGACFTQKGNLLRHIKL
B12: 46F_47W_49D_50V_52G_53A_54C_55F_67L_, Q9UKT9 (peptide)
chain: FWCDVCGACFTQKGNLLRHIKL
B13: 46F_47S_49P_50V_52G_53A_54C_55F_67L_, Q9UKT9 (peptide)
chain: FSCPVCGACFTQKGNLLRHIKL
B14: 46F_47V_49P_50V_52G_53A_54C_55F_67L_, Q9UKT9 (peptide)
chain: FVCPVCGACFTQKGNLLRHIKL
B15: 46F_47M_49P_50V_52G_53A_54C_55F_67L_, Q9UKT9 (peptide)
chain: FMCPVCGACFTQKGNLLRHIKL
B16: 46F_47G_49P_50V_52G_53A_54C_55F_67L_, Q9UKT9 (peptide)
chain: FGCPVCGACFTQKGNLLRHIKL
B17: 46F_47D_49P_50V_52G_53A_54C_55F_67L_, Q9UKT9 (peptide)
chain: FDCPVCGACFTQKGNLLRHIKL
B18: 46F_47F_49P_50V_52G_53A_54C_55F_67L_, Q9UKT9 (peptide)
chain: FFCPVCGACFTQKGNLLRHIKL
B19: 46F_47C_49P_50V_52G_53A_54C_55F_67L_, Q9UKT9 (peptide)
chain: FCCPVCGACFTQKGNLLRHIKL

Biological target: T1, CRBN, Q96SW2
Assay: log2 fold change of degron read counts, EGFP-low vs EGFP+ sorted cells (limma voom), compound-induced degradation; higher = more compound-induced degradation of the degron-EGFP fusion; degrons are variants of IKZF1/3 zinc finger 2; compound dose not given here
Conditions: Jurkat, 18 h
[1] = compound: compound 19 (5-tert-butyl-thalidomide)
[2] = compound: compound 22 (5-morpholino-thalidomide)
[3] = compound: compound 33 (diphenyl IMiD analogue)
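Also: pooled lentiviral library of zinc finger degron-EGFP fusions in mCherry-positive Jurkat cells, FACS-sorted after compound exposure, with degron abundance counted by next-generation sequencing.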

| Sequence | log2 fold change of degron read counts [1] | log2 fold change of degron read counts [2] | log2 fold change of degron read counts [3] | log2 fold change of degron read counts (compound: thalidomide) |
| --- | --- | --- | --- | --- |
| B1 | -0.559 | -0.625 | 0.68 | 1.33 |
| B2 | 3.09 | 1.74 | 1.78 | 0.502 |
| B3 | 0.518 | 0.45 | 0.601 | -1.06 |
| B4 | -1.92 | -1.43 | -1.27 | -1.34 |
| B5 | -2.24 | -0.906 | -0.571 | 0.184 |
| B6 | -1.4 | -0.892 | -0.371 | -0.84 |
| B7 | -2.24 | -2.61 | -2 | -2.24 |
| B8 | 0.383 | 0.3 | -1.01 | -2.43 |
| B9 | -0.619 | 0.101 | 1.52 | 0.981 |
| B10 | 3.39 | 1.64 | 1.85 | 0.646 |
| B11 | -1.45 | -0.0454 | 0.676 | 0.186 |
| B12 | 2.78 | 3.47 | 1.12 | -0.931 |
| B13 | 2.64 | 1.8 | 2.73 | 1.07 |
| B14 | -0.46 | 1.87 | 2.08 | 2.53 |
| B15 | -0.624 | 0.321 | 2.31 | 0.962 |
| B16 | 3.88 | 3.16 | 2.81 | 1.1 |
| B17 | 1.39 | -0.358 | 1.46 | 1.34 |
| B18 | 3 | 3.34 | 2.16 | 1.3 |
| B19 | 2.37 | 1.98 | 2.99 | 2.06 |
